Measured values as given in PubChem BioAssay (Tox21).
Several values for one entry are separate records, joined by “and”; a condition that tells them apart may be missing. Equal values may be shown once. Records with an inconclusive call do not appear. Where a call stands in place of a potency, no number is given. The source holds several records for some structures; these can differ, active in one and inactive in another. Activity calls are given as the source filed them. The call rests on the fitted dose curve.

Assay: Nuclear factor erythroid 2-related factor 2/antioxidant responsive element (Nrf2/ARE) small molecule agonists: luciferase reporter gene qHTS assay in human keratinocytes (AID 1919969); further: nearly all actives have a fitted effect of over 35% in size
Potency means the concentration at half of the fitted maximal effect.

Structure (SMILES)	Potency
OC[C@@H](O)[C@@H](O)[C@H](O)[C@@H](O)CO	inactive
CC(C)NCC(O)c1ccc(O)c(O)c1 (stereo not drawn)	inactive
CCc1cccc(O)c1	inactive
Cc1ccc(C(=O)O)o1	inactive
C=C(C)C(=O)OCCCCCC	inactive
C[C@]12CC[C@@H]3c4ccc(O)cc4CC[C@H]3[C@@H]1CC[C@H]2O	inactive
CCCOC(=O)c1cc(O)c(O)c(O)c1	inactive
CCCCCCCCCCCCCCCC(=O)O	inactive
O=C(O)CCCC(=O)O	inactive
CC(=O)C(=O)O	inactive
Cc1c(C(N)=O)cc([N+](=O)[O-])cc1[N+](=O)[O-]	inactive
CCCCCCCCCC(=O)OC	inactive
O=C(Cl)c1c(Cl)c(Cl)c(C(=O)Cl)c(Cl)c1Cl	inactive
O=C(O)Cc1c[nH]c2ccccc12	inactive
CCNC(=S)NCC	inactive
CCC(Cc1c(I)cc(I)c(N)c1I)C(=O)O (stereo not drawn)	inactive
C=CC(=O)OCCCC	inactive
COC(=O)/C=C\C(=O)OC	inactive
O=S1(=O)CCCO1	inactive
CC(CCO)CC(C)(C)C (stereo not drawn)	inactive
CN(C)CCOCCN(C)C	inactive

Structure (SMILES)	Potency
CCCCCCCCCCCC[N+](C)(C)Cc1ccccc1	inactive
Oc1c(Cl)cc(Cl)cc1Sc1cc(Cl)cc(Cl)c1O	6.13 µM (active) and inactive
CCCCC(C=O)CC (stereo not drawn)	inactive
CC1CCC2CC1C2(C)C (stereo not drawn)	inactive
c1ccc2cc(Nc3ccc(Nc4ccc5ccccc5c4)cc3)ccc2c1	inactive
CC(C)(C)[C@@H](O)[C@@H](Cc1ccc(Cl)cc1)n1cncn1	inactive
C[C@]12C=CC(=O)C=C1CC[C@H]1[C@@H]3C[C@@H](O)[C@](O)(C(=O)CO)[C@@]3(C)C[C@H](O)[C@@]12F	inactive
CCN1CCCC1=O	inactive
Brc1ccc(Br)c(Br)c1	inactive
C=C(C)CC(C)(C)C	inactive
c1ccc2scnc2c1	inactive
COCN(COC)c1nc(N(COC)COC)nc(N(COC)COC)n1	inactive
CCCCCCCCCCCCCC[N+](C)(C)C	inactive
O=c1ccc2ccccc2o1	inactive
C=C(C)C(=O)OCC(CC)(COC(=O)C(=C)C)COC(=O)C(=C)C	inactive
C1COCCN1	inactive
Cc1ccccc1C(OCCN(C)C)c1ccccc1 (stereo not drawn)	inactive
Cc1ccc(S(=O)(=O)N=C=O)cc1	inactive
CC(=O)[C@H]1CC[C@H]2[C@@H]3CC=C4C[C@@H](O)CC[C@]4(C)[C@H]3CC[C@]12C	inactive
CN/C(=C\[N+](=O)[O-])NCCSCc1csc(CN(C)C)n1	inactive
NCCS(=O)(=O)O	inactive

Structure (SMILES)	Potency
CC(C)CC(C)CC(O)CC(C)C (stereo not drawn)	inactive
CC(C)CCCCCCCOC(=O)CCCCC(=O)OCCCCCCCC(C)C	inactive
C=C(C)C(=O)OCCC[Si](OC)(OC)OC	inactive
COc1ccc([N+](=O)[O-])cc1N	inactive
Cc1ccc(O)cc1	inactive
C[N+](C)(C)CCCCCC[N+](C)(C)C	inactive
CCCCOC(=O)CC(CC(=O)OCCCC)(OC(C)=O)C(=O)OCCCC	inactive
C1CNCCN1	inactive
COc1ccc(CN(CCN(C)C)c2ccccn2)cc1	inactive
CCCCCCCC(=O)OCC(O)CO (stereo not drawn)	inactive
CCCCCC(N)=O	inactive
C1CCCNCC1	inactive
c1ccc2c(c1)[nH]c1ccccc12	inactive
Cc1ccc(S(=O)(=O)O)cc1C	inactive
CCOc1ccc(NC(=O)CC(C)O)cc1 (stereo not drawn)	inactive
ClC/C=C/CCl	inactive
CCN=c1cc2oc3cc(NCC)c(C)cc3c(-c3ccccc3C(=O)OCC)c-2cc1C	inactive and 27.3 µM (active)
Oc1ccc(O)cc1	60.8 µM (active) and 61.1 µM (active) and 21.1 µM (active)
O=C1OC2(c3ccccc31)c1cc(I)c(O)c(I)c1Oc1c2cc(I)c(O)c1I	inactive and 33.1 µM (active)
CC1(C)S[C@@H]2[C@H](NC(=O)[C@H](N)c3ccccc3)C(=O)N2[C@H]1C(=O)O	inactive
CC(C)=CCC/C(C)=C/CO	inactive
